Screens (PubChem)
The list is not random: actives were taken first. Their share in the collection is about 10%.
JMJD2A Tudor inh: JMJD2A Tudor domain (human) inhibition; O75164; AlphaScreen JMJD2A-Tudor / H3K4me3 peptide binding; Potency, µM (series often up to 114 µM), hits mostly inhibitors; AID 504339; hit rate 4.4% among 390,000; note: nearly all actives have a fitted effect of over 50% in size
G9a block: blocks human histone lysine methyltransferase G9a. AID 504332. Q96KQ7. Potency, µM (highest dose often 102 µM), hits mostly inhibitors. hit rate 8.8% among 350,000. G9a H3K9 monomethylation, AlphaScreen, 2 h; note: nearly all actives have a fitted effect of over 75% in size
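G9a (20 nM) was preincubated 15 min with compound, then reacted 2 h at room temperature with 500 nM biotin-H3K9 peptide and 20 µM SAM. Monomethyl-H3K9 detected by AlphaScreen using anti-H3K9me1 antibody.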
HP1b chromo inh: blocks HP1-beta chromodomain binding to methylated histone tails. P83916. AlphaScreen HP1-beta / biotin-H3K9me3 peptide binding. Potency, µM (highest dose often 114 µM), most hits filed as inhibitors. hit rate 0.56% among 390,000; note: nearly all actives have a fitted effect of over 70% in size
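AlphaScreen: HP1-beta (50 nM) preformed 30 min with biotin-H3(1-18)K9me3 peptide (50 nM) in PBS pH 7.4, 0.01% Tween-20. Compound added for 30 min at RT, then streptavidin donor/nickel chelate acceptor beads (10 ug/mL) for 30 min.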
L3MBTL1 block: L3MBTL1 (human) inhibition; AlphaScreen L3MBTL1–H3K9me1 peptide binding; Potency, µM (doses to about 57.1 µM), usual class: inhibitors; hit rate 0.66% among 230,000; Q9Y468; note: nearly all actives have a fitted effect of over 60% in size
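Read-out is AlphaScreen signal from streptavidin donor and nickel chelate acceptor beads (10 ug/mL final each) bridging L3MBTL1 (50 nM) and biotinylated K9-monomethylated H3(1-15) peptide (75 nM), after 30 min compound exposure at room temperature.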
GLS inh: inhibitors of human glutaminase (GLS). O94925. GLS enzymatic activity, qHTS titration. Potency, µM (titrated, usually from 45.5 µM), usual class: inhibitors. hit rate 0.21% among 410,000. AID 624170
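hKGA in 45 mM KH2PO4 (pH 8.2), 0.02% Tween-20 with compound, then 1mM L-Glutamine (stock as added) plus glutamate oxidase/HRP/Amplex red coupling mix. Fluorescence read initially and after 30 min at RT; signal change reflects glutamate formation.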
BAZ2B block: BAZ2B (human) inhibition; Q9UIF8; AlphaScreen BAZ2B-H3K14Ac peptide displacement; Potency, µM (doses to about 114 µM), usual class: inhibitors; hit rate 4.4% among 360,000; note: nearly all actives have a fitted effect of over 60% in size
Target sequence (Q9UIF8 whole entry, looked up): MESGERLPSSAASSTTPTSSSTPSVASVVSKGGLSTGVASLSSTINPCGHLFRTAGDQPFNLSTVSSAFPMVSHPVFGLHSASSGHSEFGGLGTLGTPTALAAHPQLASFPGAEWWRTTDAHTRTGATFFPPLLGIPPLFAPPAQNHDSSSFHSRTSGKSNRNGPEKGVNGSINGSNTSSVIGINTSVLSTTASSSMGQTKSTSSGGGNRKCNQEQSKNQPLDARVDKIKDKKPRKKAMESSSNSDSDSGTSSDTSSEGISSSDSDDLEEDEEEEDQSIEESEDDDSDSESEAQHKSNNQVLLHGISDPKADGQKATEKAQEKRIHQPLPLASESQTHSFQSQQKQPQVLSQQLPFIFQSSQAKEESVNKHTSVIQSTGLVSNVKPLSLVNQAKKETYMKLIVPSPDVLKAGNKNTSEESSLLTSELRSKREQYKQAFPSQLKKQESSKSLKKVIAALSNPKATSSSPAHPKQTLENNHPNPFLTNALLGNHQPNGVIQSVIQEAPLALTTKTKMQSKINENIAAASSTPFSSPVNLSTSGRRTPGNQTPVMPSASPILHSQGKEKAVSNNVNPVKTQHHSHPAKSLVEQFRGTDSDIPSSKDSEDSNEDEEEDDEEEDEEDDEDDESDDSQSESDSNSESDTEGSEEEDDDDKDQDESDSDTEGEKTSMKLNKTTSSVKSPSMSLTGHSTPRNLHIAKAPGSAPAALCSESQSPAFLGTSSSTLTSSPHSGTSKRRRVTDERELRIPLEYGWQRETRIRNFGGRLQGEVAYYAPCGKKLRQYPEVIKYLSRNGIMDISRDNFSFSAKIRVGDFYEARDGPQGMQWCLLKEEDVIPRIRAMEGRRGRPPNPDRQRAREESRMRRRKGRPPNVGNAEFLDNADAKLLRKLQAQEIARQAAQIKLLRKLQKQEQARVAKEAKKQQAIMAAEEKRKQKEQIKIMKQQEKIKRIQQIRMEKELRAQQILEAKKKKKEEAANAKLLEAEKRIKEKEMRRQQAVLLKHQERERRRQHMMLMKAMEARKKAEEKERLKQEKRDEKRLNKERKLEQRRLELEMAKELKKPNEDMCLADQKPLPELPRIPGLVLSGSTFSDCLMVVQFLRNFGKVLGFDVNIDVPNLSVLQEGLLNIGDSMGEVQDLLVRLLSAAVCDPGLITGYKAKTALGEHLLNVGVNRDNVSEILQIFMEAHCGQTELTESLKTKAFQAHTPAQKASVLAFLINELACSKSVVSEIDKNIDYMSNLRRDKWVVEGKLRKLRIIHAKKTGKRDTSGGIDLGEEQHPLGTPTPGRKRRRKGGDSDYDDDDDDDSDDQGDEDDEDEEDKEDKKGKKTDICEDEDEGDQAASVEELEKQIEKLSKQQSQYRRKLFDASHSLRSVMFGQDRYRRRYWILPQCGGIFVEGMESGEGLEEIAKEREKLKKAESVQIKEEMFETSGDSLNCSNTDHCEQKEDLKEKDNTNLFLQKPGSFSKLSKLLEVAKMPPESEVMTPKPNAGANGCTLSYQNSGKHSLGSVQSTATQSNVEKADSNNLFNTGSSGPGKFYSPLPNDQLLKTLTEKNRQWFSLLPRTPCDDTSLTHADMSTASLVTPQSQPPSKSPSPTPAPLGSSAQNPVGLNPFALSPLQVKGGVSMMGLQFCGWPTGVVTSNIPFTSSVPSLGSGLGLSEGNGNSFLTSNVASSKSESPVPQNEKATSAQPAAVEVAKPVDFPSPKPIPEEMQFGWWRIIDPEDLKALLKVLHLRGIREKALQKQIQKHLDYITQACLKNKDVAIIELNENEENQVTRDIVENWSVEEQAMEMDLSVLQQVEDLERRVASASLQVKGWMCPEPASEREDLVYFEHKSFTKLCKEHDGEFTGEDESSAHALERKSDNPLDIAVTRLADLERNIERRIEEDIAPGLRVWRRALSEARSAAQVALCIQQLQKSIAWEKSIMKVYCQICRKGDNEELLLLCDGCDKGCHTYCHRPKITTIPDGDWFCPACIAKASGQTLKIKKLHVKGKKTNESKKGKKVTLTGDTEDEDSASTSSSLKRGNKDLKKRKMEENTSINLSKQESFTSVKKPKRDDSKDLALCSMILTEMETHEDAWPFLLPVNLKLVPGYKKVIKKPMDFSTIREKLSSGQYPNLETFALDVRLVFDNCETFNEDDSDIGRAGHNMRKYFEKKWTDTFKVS
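BAZ2B 50 nM plus b-H3(5-23)K14Ac 50 nM, PBS pH 7.4/0.01% Tween-20, 30 min RT; compound added (max 110 uM), 30 min RT; streptavidin donor/Ni-chelate acceptor beads 10 ug/mL final, 20 min dark; AlphaScreen read.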
A number is an active result; i = inactive; ? = inconclusive; nt = not tested or not shown; ! = not active in a repeat; [ ] = another dose, or the depositor's remark. Calls come from the whole dose curve; as a rule, active = well fitted curve in the direction sought with a large enough effect; inconclusive = small, poorly fitted or top-dose-only effect, or another doubt; inactive = no such curve, though single readings can be large; an effect the other way counts as inactive or inconclusive.

SMILES	JMJD2A Tudor inh	G9a block	HP1b chromo inh	L3MBTL1 block	GLS inh	BAZ2B block
CC(CNC(=O)c1ccc2c(c1)nc1n2CCCCC1)c1ccccc1 (stereo not given)	i	i	i	nt	i	i
CCOC(=O)c1n[nH]n(-c2cc(Cl)cc(Cl)c2)c1=O	i	i	i	?	i	i
CCOC(=O)[C@H]1[C@H]2COc3ccc(Br)cc3[C@@H]2N2C(=O)CN(Cc3ccco3)C(=O)[C@@]12C	?	i[0.501 µM]	i	i	i	50µM
O=C(N/N=C/c1ccccn1)c1ccc(NC(=O)c2cccc([N+](=O)[O-])c2)cc1	i[11.4 µM]	?	i	i	i	i
CCN1CCN(c2ncc3c(n2)CCN(Cc2ccc(OC)c(OC)c2)C3)CC1	i	i[12.7 µM]	i	nt	i	i
CCN(CC)S(=O)(=O)c1ccc(C(=O)OCC(=O)NCc2ccco2)cc1	?	?	i	i	i	50.1µM
Cc1cccc(OCC(=O)Nc2ccc(-c3nc4cc(C)ccc4o3)c(O)c2)c1	i	i	i	nt	i	i
CCOc1cc(N2CCOCC2)c(OCC)cc1NS(=O)(=O)c1ccc(Cl)s1	?	?	i	?	i	50µM
CS(=O)(=O)NCC(c1ccco1)N1CCN(c2ccc(F)cc2)CC1 (stereo not given)	i	44.7µM!	i	i	i	i
O=c1c(O[C@@H]2O[C@H](CO)[C@@H](O)[C@H](O)[C@H]2O)c(-c2ccc(O)c(O)c2)oc2cc(O)cc(O)c12	nt	8.9µM	nt	nt	nt	i
Cc1ccc(NC(=O)c2oc3ccc(S(=O)(=O)N4CCCCCC4)cc3c2C)c(C)c1	i	i	i	nt	i	i
Cc1ccccc1N/C(=N/S(=O)(=O)c1ccccc1)c1ccc(F)cc1	i[11.4 µM]	i	i	i	i	i
CCOc1ccccc1N1CC(c2nc3ccccc3n2CCOc2ccccc2OC)CC1=O (stereo not given)	i	i	i	nt	i	i
Cc1ccc(-c2n[nH]c(=S)n2C)cc1	3.16µM	10µM	?	i	i	i
O=C(NCCOC(=O)C1COc2ccccc2O1)c1cccnc1 (stereo not given)	40µM	50µM	i	i	i	?
O=C(COCc1cc(-c2cccs2)on1)NCc1cccc(Cl)c1	i	i	i	nt	i	i
CCOc1ccc(NC(=O)CC2C(=O)N(c3ccccc3)C(=O)N2Cc2ccc3c(c2)OCO3)cc1 (stereo not given)	i	i	i	nt	i	i
CC(CNC(=O)c1ccc2nc(Cc3ccccc3)oc2c1)c1ccccc1 (stereo not given)	i	i	i	nt	i	i
CN1CCc2c(sc3c2c(=O)n(-c2ccccc2)c2nnc(SCc4ccccc4)n32)C1	89µM	?	i	nt	i	i
CCOc1ccccc1C(=O)Nc1nc2c(s1)CC(C)CC2 (stereo not given)	i	10µM	i	nt	i	i
Cc1ccc(CNC(=O)c2ccc(N3CCC4(CC3)CC(c3cccc(Br)c3)=NO4)c([N+](=O)[O-])c2)cc1	i	i[2.33 µM]	i	i	i	i
CC1CN(C(=O)N2CCC(C(=O)N3CCN(c4ccccc4)CC3)CC2)c2cc(Cl)ccc2O1 (stereo not given)	?	?	?	nt	i	?
CCc1cccc(C)c1NC(=O)CN1C(=O)c2c(c3ccccc3n2C)C1c1ccc(OC)cc1 (stereo not given)	i	i	i	nt	i	i
O=C(NS(=O)(=O)Nc1ccccc1)C1=C(N2CCCC2)COC1=O	100µM	nt	i	i	i	nt
Cc1ccc2c(c1)-c1onc(C(=O)N3CCN(c4ccc(Cl)cc4)CC3)c1CO2	i	i	i	nt	i	i
SMILES	JMJD2A Tudor inh	G9a block	HP1b chromo inh	L3MBTL1 block	GLS inh	BAZ2B block
COc1ccc(C(c2nnnn2Cc2ccccc2)N2CCN(c3nc4ccccc4s3)CC2)cc1OC (stereo not given)	79µM	20µM	i	i	i	i
O=[N+]([O-])c1ccccc1S(=O)(=O)Nc1cccc(-c2ccc(N3CCCC3)nn2)c1	i	i[2.33 µM]	i	i	?	i
CC(=O)NC(=S)Nc1ccc(NC(=O)COc2ccc(Cl)cc2)cc1	i	5.6µM	i	nt	i	i
CC(C)Oc1ccc(C2c3c(oc4ccccc4c3=O)C(=O)N2CCCN2CCOCC2)cc1 (stereo not given)	i	?	i	nt	i	?
O=C(Cc1cccs1)Nc1nnc(SCC(=O)N2CCCCC2)s1	i	i[12.7 µM]	i	nt	i	i
CCCOc1ccc(C(=O)CCCC(=O)c2ccc(OCCC)cc2)cc1	i	nt	i	i	i	i
O=S(=O)(c1ccc(F)cc1)N1CCN(CC(O)COc2ccccc2F)CC1 (stereo not given)	7.9µM	8.9µM	25µM	nt	i	20µM
CCOc1ccc(NC(=O)CCc2c(C)nc3cc(-c4ccccc4OC)nn3c2C)cc1	i	i	i	nt	i	i
CC1(C)Oc2ccc3ccc(=O)oc3c2-c2cnoc21	?	?	i	i	i	50µM
COc1cccc(-c2ccc3ncnc(N(C)C)c3c2)c1	nt	i[0.501 µM]	nt	nt	nt	nt
COc1ccc(NC2c3ccccc3C(=O)N2Cc2ccco2)cc1OC (stereo not given)	?	?	i	i	i	?
C[N+](C)(C)CCCN(Cc1ccc2c(c1)OCO2)C(=O)NC1CCCCC1	?	50µM	i	i	i	i
FC(F)(F)c1nc(=S)c2ccccc2[nH]1	50µM	i	?	nt	i	i
CCSc1nnc2n(-c3cccc(C)c3)c(=O)c3c4c(sc3n12)CCCC4	i	i	i	nt	i	i
CCOc1ccc(Nc2cc(=O)oc3ccccc23)cc1	i	i	i	i	i	71µM
O=C1CN(Cc2ccccc2)C(=NCc2ccco2)S1	79.4µM	i	i	i	i	?
COc1ccc(NS(=O)(=O)c2ccc(N3CCCC3)c(NC(=S)Nc3cccc(S(=O)(=O)N(C)C)c3)c2)cc1	nt	1.58µM	nt	i	nt	?
CCOc1ccc(NC(=S)NC(=O)/C=C/c2ccc(OC)c(OC)c2)c([N+](=O)[O-])c1	?	50.1µM	i	i	i	i
Cc1ccc(Cn2cc(CCC(=O)NC3CCCCC3)c3ccccc32)cc1	i	i	i	nt	i	i
COc1ccccc1CN1CCCC(C(=O)N2CCCCC2)C1 (stereo not given)	1.78µM	17.8µM	70.8µM	i	i	44.7µM
N#CC1=C(N)Oc2n[nH]c(-c3cccs3)c2C1c1ccncc1 (stereo not given)	i	i	i	i	i	i
Cc1ccc2c(c1)Sc1c(ccc3ccccc13)N2	?	?	?	i	i	40µM
Cc1nn(C)c2c1c(-c1ccccc1)cc(=O)n2Cc1ccc(Cl)cc1	i	i	i	nt	i	i
CCN(CC)S(=O)(=O)c1ccc(C)c(NC(=O)COc2ccc(Cl)cc2Br)c1	i	45µM	i	i	i	i
Cc1cccc(CSc2ccc3nnc(-c4cccnc4)n3n2)c1	i	i	i	i	i	i
COCCN(C(=O)CN1CCc2ccccc2C1)c1c(N)n(Cc2ccccc2)c(=O)[nH]c1=O	i	40µM	i	i	i	i
COc1ccc(CNC(=O)c2nc(Cn3nc(C)c(Br)c3C)no2)cc1OC	i	i	i	nt	i	i
Cc1ccc(NS(=O)(=O)c2cc(NC(=O)c3ccc4c(c3)NC(=O)CS4)ccc2C)c(C)c1	?	7.9µM	?	i	i	i
